Screening data: PubChem BioAssay, several laboratories
Bead autofluor = counter-screen for toxin protease inhibitors: compound fluorescence; 360,000 compounds, 3.1% hits; compound autofluorescence counterscreen, microsphere flow cytometry; stronger effect = higher value; fluorescence intensity (concentration not given with the values); AID 624483; in the data active = fluorescence intensity above about 16000; inconclusive = no clear call, values can overlap the other calls
Anthrax LF inh2 = anthrax lethal factor protease inhibition | P15917 | 360,000 compounds, 0.12% hits | inhibition, % at 10 µM | multiplex microsphere protease cleavage assay, LF | AID 588501; also: plate controls were buffer without enzyme for full effect and enzyme alone for no effect
Target sequence (P15917 whole entry, looked up): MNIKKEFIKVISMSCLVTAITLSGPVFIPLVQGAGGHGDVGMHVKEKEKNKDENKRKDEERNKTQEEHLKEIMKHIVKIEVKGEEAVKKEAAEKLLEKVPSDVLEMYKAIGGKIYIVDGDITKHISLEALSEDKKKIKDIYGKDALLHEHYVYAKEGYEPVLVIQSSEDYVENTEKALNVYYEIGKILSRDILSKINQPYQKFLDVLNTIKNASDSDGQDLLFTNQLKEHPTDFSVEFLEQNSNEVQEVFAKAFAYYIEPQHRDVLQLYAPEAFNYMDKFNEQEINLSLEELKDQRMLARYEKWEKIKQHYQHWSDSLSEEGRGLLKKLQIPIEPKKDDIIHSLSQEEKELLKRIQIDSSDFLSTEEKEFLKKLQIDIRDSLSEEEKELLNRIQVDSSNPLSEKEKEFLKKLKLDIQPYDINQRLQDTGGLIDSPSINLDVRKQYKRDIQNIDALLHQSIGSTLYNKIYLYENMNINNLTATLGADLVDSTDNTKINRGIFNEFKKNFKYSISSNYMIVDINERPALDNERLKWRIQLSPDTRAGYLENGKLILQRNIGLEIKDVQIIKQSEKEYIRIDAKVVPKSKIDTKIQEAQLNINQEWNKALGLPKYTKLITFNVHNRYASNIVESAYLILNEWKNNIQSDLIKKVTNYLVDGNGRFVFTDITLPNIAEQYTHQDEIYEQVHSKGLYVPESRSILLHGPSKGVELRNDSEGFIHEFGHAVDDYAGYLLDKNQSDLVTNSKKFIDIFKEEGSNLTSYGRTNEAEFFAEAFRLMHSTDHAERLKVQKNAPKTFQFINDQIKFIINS
SSB-PriA inh = inhibitors of Klebsiella pneumoniae PriA binding to SSB C-terminal tail. AlphaScreen SSBct-PriA binding, biotinylated peptide. inhibition, % at 33 µM. 430,000 compounds, 0.6% hits. AID 1272365; in the data active = inhibition mostly above about 37%, no sharp cut-off; inactive = mostly below about 20%;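 also: plate controls were negative control peptide for no effect and reference peptide for full effect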
BoNT F protease = blocks Botulinum neurotoxin F light chain protease. inhibition, % at 10 µM. 360,000 compounds, 0.22% hits. Multiplex microsphere protease cleavage assay, flow cytometry; in the data active = inhibition above about 35%, passing the limit was not always enough; inconclusive = no clear call, values can overlap the other calls; also: plate controls were buffer without enzyme for full effect and enzyme alone for no effect
BoNT A protease = BoNT A light chain protease inhibition. multiplex microsphere protease substrate cleavage, flow cytometry. inhibition, % at 10 µM. 360,000 compounds, 0.17% hits; also: plate controls were buffer without enzyme for full effect and enzyme alone for no effect
Active calls of the source: *. This is a sample that favours compounds with a hit; in the whole collection about 3.1% have one here. Rule as the data show it, unless noted: active = inhibition above about 30%; inconclusive = no clear call, values can overlap the other calls; inactive = below that.

O=S(=O)(NCCn1ccnc1-c1ncccn1)c1ccc(Cl)s1 was read as SSB-PriA inh 44*.
For CCCCn1c(O)c(C(CC)=Nc2ccc3c(c2)CCC3)c(=O)[nH]c1=O the results were Bead autofluor 16607*, Anthrax LF inh2 -12, SSB-PriA inh -5, BoNT F protease 9 and BoNT A protease 8.
Screening CSCC[C@](C)(O)CNC(=O)Nc1cccs1 returned SSB-PriA inh -7.
Screening CCOC(=O)N1CCN(c2nc(-c3ccco3)cc(C(F)(F)F)n2)CC1 returned Bead autofluor 8698, Anthrax LF inh2 -7, SSB-PriA inh -24, BoNT F protease 2 and BoNT A protease 2.
`CCOC(=O)c1ccc(-c2ccc(/C=C(\C#N)C(=O)NCC3CCCO3)o2)cc1` (stereo not given) gave Bead autofluor 22009*, Anthrax LF inh2 1, SSB-PriA inh 0, BoNT F protease -2 and BoNT A protease 1.
O=C(C1CCCN(S(=O)(=O)c2ccc(Br)cc2)C1)N1CCN(Cc2ccccc2)CC1 (stereo not given) was read as Bead autofluor 55843*, Anthrax LF inh2 -60, SSB-PriA inh 5, BoNT F protease -391 and BoNT A protease -234.
O=C(Cc1ccccc1Cl)N1CCC[C@@H]1CS(=O)(=O)c1ccccc1 was read as SSB-PriA inh -11.
Screening CC(C)(C)C1CCC(=NNc2ncc(C(F)(F)F)cc2Cl)CC1 (stereo not given) returned Bead autofluor 22794*, Anthrax LF inh2 -1, SSB-PriA inh -9, BoNT F protease -2 and BoNT A protease inconclusive.
For O=c1ccc(-c2cccs2)nn1Cc1ccncc1 the results were SSB-PriA inh -4.
For CC1CN(CCCOc2ccccc2[N+](=O)[O-])CC(C)O1 (stereo not given) the results were Bead autofluor 23581*, Anthrax LF inh2 1, SSB-PriA inh -20, BoNT F protease 5 and BoNT A protease 0.
`O=C(NCc1ccccc1)C(Cc1ccccc1)N1C(=O)C2C3CCC(C3)C2C1=O` (stereo not given) gave Bead autofluor 16697*, Anthrax LF inh2 -16, SSB-PriA inh 4, BoNT F protease 10 and BoNT A protease 9.
COCc1cc(=O)[nH]c(SCC(=O)Nc2ccccc2)n1 was read as Bead autofluor 22752*, Anthrax LF inh2 -4, SSB-PriA inh -1, BoNT F protease -2 and BoNT A protease inconclusive.
For COc1cccc(CC(=O)N(C)C2CCCN(Cc3ccccc3F)C2)c1 (stereo not given) the results were Bead autofluor 3540, Anthrax LF inh2 4, SSB-PriA inh -6, BoNT F protease 8 and BoNT A protease 1.
CSc1ccc(Cc2nnc(NC(=O)/C=C/c3cccs3)o2)cc1 was read as SSB-PriA inh -7.
`CCCCNC(=O)C1CCN(C(=O)C2CCN(S(=O)(=O)c3ccc(C)cc3)CC2)CC1` gave Bead autofluor 5740, Anthrax LF inh2 -1, SSB-PriA inh 6, BoNT F protease -1 and BoNT A protease -2.
`CN(N=Cc1c[nH]c2ccccc12)c1cnn(-c2ccc(F)c(Cl)c2)c(=O)c1Cl` gave SSB-PriA inh 7.
Screening CN1CCC(n2nccc2N)CC1 returned Bead autofluor 4630, Anthrax LF inh2 1, SSB-PriA inh -22, BoNT F protease -11 and BoNT A protease 0.
Screening CCOC(=O)c1ccc(Nc2c(CC)c(C)nc3ncnn23)cc1 returned Bead autofluor 17060*, Anthrax LF inh2 -3, SSB-PriA inh -13, BoNT F protease -2 and BoNT A protease -2.
Screening CCN(CC)CCNC(=O)c1ccc2c(=O)n(C3CCCC3)c(=S)[nH]c2c1 returned Bead autofluor 20853*, Anthrax LF inh2 -1, SSB-PriA inh -6, BoNT F protease 1 and BoNT A protease 0.
Screening COc1ccccc1NC(=O)Cc1noc(CSc2cccc[n+]2[O-])n1 returned Bead autofluor 2684, Anthrax LF inh2 -1, SSB-PriA inh -7, BoNT F protease -1 and BoNT A protease 0.
Screening CCCN1CCCc2cc(CCNC(=O)Cc3ccc(F)cc3)ccc21 returned SSB-PriA inh 73*.
CCCCCC1CC1C(=O)N/N=C/c1ccc(N(C)C)cc1 (stereo not given) was read as Bead autofluor 4129, Anthrax LF inh2 -5, BoNT F protease -15 and BoNT A protease -1.
Cc1ccc(NC(=O)CSc2nnc(-c3ccccc3C)o2)cc1C was read as SSB-PriA inh -23.
`Cc1ccc(N2CC(c3nc4ccccc4n3CC(=O)N(c3ccccc3)C(C)C)CC2=O)c(C)c1` (stereo not given) gave SSB-PriA inh 3.
For COc1ccccc1-c1csc(N)n1 the results were SSB-PriA inh 6.
`O=C(Nc1cnc2sccn2c1=O)c1ccc(Cl)cc1Cl` gave Bead autofluor 22211*, Anthrax LF inh2 0, SSB-PriA inh -8, BoNT F protease 2 and BoNT A protease 0.
For CCOc1ccc2c(C)c(C)c(=O)oc2c1OCC the results were Bead autofluor 23673*, Anthrax LF inh2 -3, SSB-PriA inh -15, BoNT F protease -3 and BoNT A protease -2.
Screening C/C(=N\OC(=O)c1ccc(Cl)cc1)c1nccs1 returned Bead autofluor 24861*, Anthrax LF inh2 -2, BoNT F protease -5 and BoNT A protease -2.
Screening O=C(NCCc1ccccc1)c1nc(-c2ccncc2)cs1 returned SSB-PriA inh -6.
Screening CN1CCN(C(=O)c2ccc(Cl)cc2)CC1 returned Bead autofluor 3753, Anthrax LF inh2 -6, SSB-PriA inh -11, BoNT F protease 14 and BoNT A protease 2.
COc1cccc(C(O)=C2C(=O)C(=O)N(c3ccccn3)C2c2cccc(OC)c2OC)c1 (stereo not given) was read as SSB-PriA inh -3.
`COC(=O)COc1ccc(S(=O)(=O)Nc2ccccc2SC)cc1` gave Bead autofluor 23132*, Anthrax LF inh2 -2, SSB-PriA inh -2, BoNT F protease -6 and BoNT A protease inconclusive.
`CC(C)(C)n1nc2c(c1NC(=O)c1ccccc1Br)C[S@](=O)C2` gave SSB-PriA inh -10.
`O=C(Nc1nc(-c2ccccn2)cs1)c1ccc(Cl)s1` gave Bead autofluor 5438, Anthrax LF inh2 -11, SSB-PriA inh 32, BoNT F protease -15 and BoNT A protease -1.
O=C(O)c1cccc(C(=O)O)c1 was read as Bead autofluor 5623, Anthrax LF inh2 -4, SSB-PriA inh -14, BoNT F protease -6 and BoNT A protease 0.
Screening CCOCCc1nnc(NC(=O)C(CC)c2ccccc2)s1 (stereo not given) returned Bead autofluor 16622*, Anthrax LF inh2 0, SSB-PriA inh -12, BoNT F protease -5 and BoNT A protease 0.
Screening Cc1nc2ccccc2n1CCc1nc2c3ccccc3nc(=S)n2[nH]1 returned Bead autofluor 23484*, Anthrax LF inh2 0, SSB-PriA inh -11, BoNT F protease -4 and BoNT A protease inconclusive.
